Test [1] can be described thus: liver-stage malaria parasite growth inhibition, primary screen, cell-based, HepG2, luciferase luminescence, HepG2 viability (AID 624349; in the data active = parasite load remaining mostly below about 12%, no sharp cut-off; inactive = mostly above about 10%;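 note: 100% = mean of DMSO negative control wells on the same plate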). Particulars: P. berghei liver stage in HepG2, luciferase luminescence, concentration not given here; parasite load remaining: stronger effect = lower value; viability: measured here: HepG2 viability without parasites.
The nature of test [2]: Cy5 fluorescence interference with SSB-bound oligo, artefact control for HCV NS3 helicase inhibitor project, biochemical, NIH Clinical Collection, E. coli SSB (AID 743268; call rule not given here).
Test [3] has as its system Hepatitis C virus NS3 helicase. Briefly: HCV NS3 helicase inhibitors, primary screen, biochemical, fluorescence polarization, NIH Clinical Collection (AID 743270; call rule not given here). Particulars: NS3 helicase binding to Cy5-dT15 DNA, stronger effect = higher value, concentration not given here. In general terms: Polarisation of emitted light reports the rotation of a fluorescent probe.
The target of test [4] is Single-stranded DNA-binding protein (Escherichia coli (strain K12)) (UniProt P0AGE0). The test can be described thus: E. coli SSB displacement from DNA, counter-screen for HCV NS3 helicase inhibitor project, biochemical, fluorescence polarization, NIH Clinical Collection (AID 743271; in the data active = inhibition above about 28%). Particulars: stronger effect = higher value, concentration not given here.
Test [5] can be described thus: fluorescence interference in NS3h assay format, artefact control for HCV NS3 helicase inhibitor project, biochemical, NIH Clinical Collection (AID 743272; call rule not given here;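 note: HCV NS3 helicase with a Cy5 labelled single stranded DNA probe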). The settings on record: fluorescence interference counterscreen, stronger effect = lower value. For orientation: Counterscreens check selectivity or assay interference.
Test [6] in a line: differential killing of epithelial or mesenchymal cells, primary screen, imaging, PC-3E GFP, TEM4-18 mCherry, co-culture (AID 1345086).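 For all read-outs here: cells exposed to compound for 72 h before imaging.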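 For red/green cell ratio (normalised): normalised mesenchymal count divided by normalised epithelial count so high means epithelial killing.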 Particulars: imaging cell counts, at 1 µM; for red/green cell ratio (normalised): actives lie on both sides.
The subject of test [7] is Aerobactin synthetase IucA (Klebsiella pneumoniae hvKP1). The test can be described thus: Biochemical IucA enzyme inhibition primary screen of the Spectrum library (AID 1346200; call rule not given here;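 note: 100% = wells without compound and 0% = wells lacking enzyme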). The settings on record: malachite green pyrophosphate, A620, at 8 µM, stronger effect = lower value.
Test [8] is described as follows: sensitizers of A549 cells to miR-34 induction, primary screen, imaging, A549 dox-inducible miR-34, nuclei and caspase counts (AID 1347080;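 active = compounds whose cell count with miR-34 switched on is under 0.7 times the count with it off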). Particulars: A549 miR-34 inducible, Hoechst nuclei count, 48 h.
Test [9] in a line: circadian clock period modulators, cell-based, LOPAC library, luminescence reporter (AID 2774; call rule not given here;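 note: values are relative to mean of DMSO wells on each plate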). The settings on record: circadian reporter cells, at 7 µM, actives lie on both sides.
The nature of test [10]: hESC survival regulators, cell-based (AID 493140; call rule not given here;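 note: cells exposed to compounds for four days before counting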). The settings on record: human embryonic stem cell survival screen; stronger effect = higher value.
The test system of test [11] is Hepatitis C virus NS3 helicase. Briefly: HCV NS3 helicase inhibitors, primary screen, biochemical, fluorescence polarization, LOPAC1280 library (AID 687035; in the data active = inhibition above about 37%). Particulars: Purified HCV NS3 helicase, Cy5-dT15 ssDNA binding fluorescence polarization; stronger effect = higher value; concentration not given here.
The nature of test [12]: Cy5 fluorescence quenching or enhancement artefacts, artefact control for HCV NS3 helicase inhibitor project, biochemical, LOPAC1280 (AID 687037; call rule not given here). Particulars: Cy5-DNA-NS3h complex fluorescence interference counterscreen.
The test system of test [13] is Aerobactin synthetase IucA (Klebsiella pneumoniae). The test can be described thus: IucA aerobactin synthetase inhibitors, biochemical, Tocris library, absorbance (AID 1345561; call rule not given here;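 note: 100% = enzyme without compound and 0% = no enzyme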). Particulars: purified IucA enzyme assay, absorbance (OD) read-out; stronger effect = lower value;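 tested at 8 µM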.
For test [14], the system named is Aerobactin synthetase IucA (Klebsiella pneumoniae, hypervirulent). The test can be described thus: IucA enzyme inhibition, biochemical, LOPAC library, absorbance readout (AID 1346212; call rule not given here;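 note: 100% = no compound wells and 0% = no enzyme wells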). The settings on record: IucA enzyme assay, absorbance (OD) readout; stronger effect = lower value;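 tested at 8 µM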.
The nature of test [15]: phospholipid biosynthesis inhibitors in animal cells, primary screen, cell-based, LOPAC library, screen 4 (AID 1347384; call rule not given here). The settings on record: phospholipid biosynthesis inhibition screen, at 10 µM.
Test [16] can be described thus: survival rescue of mitochondrial mutant cells in low glucose, primary screen, MELAS cybrids, Rieske KO mouse fibroblasts, CellTiter-Glo (AID 1508586;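 active = mean z-score across replicates of 1.96 or higher in either the MELAS or the Rieske mutant cell line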;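 note: z relative to plate mean and SD of compound and empty wells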).
The mark [17] stands for this setting: counts scaled to control wells, 1 = unselective.
Where [18] appears, read: measured here: epithelial PC-3E GFP cell survival.
The mark [19] stands for this setting: measured here: mesenchymal TEM4-18 mCherry cell survival.

From PubChem BioAssay come the findings set out here.

Where “and” joins values, the source holds several entries; their conditions need not be identical. Identical values can stand only once. Calls of active or inactive are those of the source.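 Rule for the calls, unless noted: active = compounds killing one labelled cell type while sparing the other, by normalised counts and ratio limits, not self-fluorescent; inactive = the rest.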

Usually viability stands for a read-out of living cells in per cent, often relative to untreated cells. Broadly, the inhibition is the drop in the measured response relative to a control, in per cent. As to `CN1CC[C@]2(c3cccc(O)c3)Cc3nc4ccccc4cc3C[C@H]2C1`, the parasite load remaining in [1] was 54.3% (inactive). Besides, the viability in test [1] came to 65.5%. In addition, the fluorescence ratio in test [2] was 0.96 (inactive); in [5], 0.98 (inactive). In addition, the inhibition is -8.08% (inactive) in test [3] and -1.97% (inactive) in [4].
For `CC1(C)CC(=O)C(Cl)C(=O)C1`, the red/green cell ratio (normalised) in [6] (setting [17]) is 0.82 (inactive). Moreover, the normalised cell number was 1.28 in test [6] (setting [18]) and 1.05 in test [6] (setting [19]).
For `C[C@]12CCC(=O)C=C1CCC1C2CC[C@@]2(C)C1CC[C@H]2O` (stereo not given in full), the red/green cell ratio (normalised) in test [6] was 1.17 (inactive). For the same compound, the normalised cell number worked out at 0.92 in [6] (setting [18]) and 1.08 in test [6] (setting [19]).
As for `CCC(C)C1C(=O)OC(C(C)C)C(=O)N(C)C(C(C)C)C(=O)OC(C(C)C)C(=O)N(C)C(C(C)C)C(=O)OC(C(C)C)C(=O)N1C` (stereo not given), the red/green cell ratio (normalised) in [6] (setting [17]) was 0.98 (inactive) and 0.86 (inactive). For the same compound, the normalised cell number in test [6] (setting [18]) was 1.02 and 0.67; in [6] (setting [19]), 1 and 0.58.
`C[C@@H]1C(=O)OC2[C@H](O)C34[C@@H]5OC(=O)[C@@]3(OC3OC(=O)[C@H](O)[C@@]34[C@H](C(C)(C)C)[C@H]5O)[C@]21O` (stereo not given in full): the red/green cell ratio (normalised) in test [6] (setting [17]) was 1.08 (inactive). In addition, the normalised cell number in test [6] (setting [18]) turned out to be 0.86; in [6] (setting [19]), 0.93.
Turning to `COc1cc2c(cc1OC)[C@@]13CCN4CC5=CCOC6CC(=O)N2C1[C@H]6[C@H]5C[C@H]43` (stereo not given in full), in [1], the parasite load remaining was 97.7% (inactive) and 56.5% (inactive). Further, the viability in test [1] is 63.5% and 87.4%. The red/green cell ratio (normalised) in test [6] is 1.35 (inactive); in test [6] (setting [17]), 0.96 (inactive). The normalised cell number was 1.05 and 0.91 in test [6] (setting [18]); 1.02 and 1.23 in [6] (setting [19]). In [7], the activity remaining was 105% (inactive). Moreover, the fold change in [8] (stronger effect = lower value) is 0.942 (inactive); in [8] (measured here: relative caspase fold change +Dox/-Dox) it was 2.52. Further, the cell count was 11600 in [8] (measured here: total cells with miR-34 induction, stronger effect = lower value) and 12300 in test [8] (measured here: total cells without miR-34 induction).
With `C[C@]12[C@H](O)CC3C(CC[C@@H]4C[C@@H](O)CC[C@]34C)[C@@]1(O)CC[C@@H]2C1=CC(=O)OC1` (stereo not given in full), the red/green cell ratio (normalised) in test [6] was 0.53 (inactive). Further, the normalised cell number was determined as 0.38 in test [6] (setting [18]) and 0.2 in test [6] (setting [19]).
For `CC(=O)OC1CC[C@@]2(C)C(CCC3C2CC[C@]2(C)C(C4=CC(=O)OC4)C(OC(C)=O)CC32O)C1` (stereo not given in full), the red/green cell ratio (normalised) in [6] (setting [17]) is 0.21 (inactive). Moreover, the normalised cell number in test [6] (setting [18]) came out at 0.16; in test [6] (setting [19]), 0.03. The activity remaining in test [7] is 109% (inactive).
Consider `CC1CC[C@]2(NC1)O[C@H]1CC3C4CC[C@H]5C[C@@H](O)CC[C@]5(C)C4CC[C@]3(C)[C@H]1[C@@H]2C` (stereo not given in full), for which the red/green cell ratio (normalised) in test [6] (setting [17]) is 0.81 (inactive). Besides, the normalised cell number stood at 1.1 in [6] (setting [18]) and 0.89 in test [6] (setting [19]). Besides, in test [7], the activity remaining is 96.8% (inactive).
In the case of `CC[C@H]1CN2CCC1C[C@@H]2[C@H](O)c1ccnc2ccc(OC)cc12` (stereo not given in full), the red/green cell ratio (normalised) in test [6] (setting [17]) is 0.88 (inactive). The results for the normalised cell number in test [6] (setting [18]) and in [6] (setting [19]) were 1.22 and 1.07, respectively.
`CCN1C[C@]2(OC(=O)c3ccccc3NC(C)=O)CCC(OC)[C@]34C1[C@@H](CC23)[C@@]1(O)CC(OC)[C@H]2CC4C1(O)[C@H]2OC` (stereo not given in full): the red/green cell ratio (normalised) in test [6] was 1 (inactive). The normalised cell number was 0.94 in test [6] (setting [18]) and 0.93 in test [6] (setting [19]).
With `CN1C2CC(=O)CC1[C@H](O)C2` (stereo not given in full), the red/green cell ratio (normalised) in test [6] (setting [17]) was 0.81 (inactive). Further, the results for the normalised cell number in test [6] (setting [18]) and in test [6] (setting [19]) were 1.25 and 1.01, respectively.
As to `C[C@]12CCC3C(CC[C@H]4C[C@@H](O)CC[C@]34C)C1CCC2=O` (stereo not given in full), the red/green cell ratio (normalised) in test [6] is 0.99 (inactive). The normalised cell number was 1.2 in test [6] (setting [18]) and 1.19 in test [6] (setting [19]). Further, in [7], the activity remaining was 102% (inactive).
On to `C[C@]12CC[C@H](O)C[C@H]1CCC1C2CC[C@]2(C)[C@@H](C3=CC(=O)OC3)[C@@H](O)C[C@]12O` (stereo not given in full), for which the red/green cell ratio (normalised) in test [6] is 0.39 (active). Besides, the normalised cell number amounted to 0.91 in test [6] (setting [18]) and 0.35 in test [6] (setting [19]).
Usually remaining activity stands for the signal under treatment as a percentage of the control signal. Turning to `CCCN1CCC[C@@H]2Cc3[nH]ncc3C[C@H]21`, the period change in test [9] was -0.035 hour (inactive) and -0.145 hour (inactive). The survival in test [10] was 16 (inactive). In addition, the parasite load remaining in [1] was 75.7% (inactive) and 34.7% (inactive). For the same compound, the viability in test [1] was 68.7% and 143%. Besides, the inhibition in [11] is -2% (inactive) and -1% (inactive). In addition, the fluorescence ratio (interference) in test [12] is 1 (inactive). Besides, the red/green cell ratio (normalised) in test [6] is 1.24 (inactive). The values for the normalised cell number in test [6] (setting [18]) and in [6] (setting [19]) were 0.89 and 1.1, respectively. Besides, the results for the remaining activity in test [13] and in [14] were 126% (inactive) and 117% (inactive), respectively. Also, the compound was called inactive in [15]. In addition, the z-score in test [16] (MELAS cybrid survival, CellTiter-Glo 48 h, stronger effect = higher value) was 0.372 (inactive); in test [16] (Rieske KO mouse fibroblast survival, CellTiter-Glo 72 h) it was -0.161.
